Active and inactive are the calls of the source. Rule for the calls: active = hit-call score of the fitted dose curve at least 0.9, where 1 is the maximum; inactive = score below 0.9.

AC50 and outcome data for four molecules are collected here from PubChem BioAssay (EPA / NIEHS).

Assay [1] can be described thus: ATG_CRE_CIS: Attagene CIS-FACTORIAL HepG2 Assay for human cAMP Responsive Element (CRE) binding protein 3 (AID 2282926). The following applies: HepG2 CRE cis-reporter, Attagene multiplexed mRNA; actives raise or lower the signal. In a few lines: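 Induced reporter mRNA from a CRE cis element, measured in HepG2 among many multiplexed units at 24 h. Detection used RT-PCR plus capillary electrophoresis of fluorescent fragments; DMSO served as negative control.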

In assay [2] the target is CCAAT/enhancer-binding protein beta (Homo sapiens) (UniProt P17676). The assay can be described thus: ATG_C_EBP_CIS: Attagene CIS-FACTORIAL HepG2 Assay for human CCAAT/Enhancer Binding Protein (C/EBP) beta (AID 2282927). The conditions noted are these: HepG2 Attagene cis-factorial transcription factor reporter; actives raise or lower the signal. The gist of the method:
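Changes in reporter mRNA, rather than exogenous chimeric receptor activity, reflect native C/EBP signalling in transfected HepG2 cells dosed for 24 h; transcripts are detected by RT-PCR and capillary electrophoresis.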

A short description of assay [3]: ATG_CMV_CIS: Attagene CIS-FACTORIAL HepG2 Assay for human CMV (Internal Marker) (AID 2282928).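 Note: endpoint acts as a background internal control marker rather than a target.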 The following applies: HepG2 CMV promoter reporter, transcription factor profiling; actives raise or lower the signal. In a few lines: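 Readout: fluorescent reporter cDNA fragments separated by capillary electrophoresis after RT-PCR and HpaI cut. Cells: HepG2 carrying transfected cis-promoter reporter constructs, dosed 24 h. Endpoint serves as background internal-marker control, fit bidirectionally versus DMSO.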

The nature of assay [4]: ATG_DR4_LXR_CIS: Attagene CIS-FACTORIAL HepG2 Assay for human Liver X Receptor (LXR), DR4 submotif (AID 2282929). The conditions noted are these: HepG2 Attagene DR4 cis-reporter, mRNA transcription; actives raise or lower the signal. The gist of the method:
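Cells were transfected with multiple reporter transcription units, exposed to chemicals for 24 hours, then lysed for RNA. Reporter mRNA induction was measured by RT-PCR with capillary electrophoresis detection and fitted in both directions relative to DMSO.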

The target of assay [5] is Aryl hydrocarbon receptor (Homo sapiens) (UniProt P35869). In words: ATG_Ahr_CIS: Attagene CIS-FACTORIAL HepG2 Assay for human Aryl Hydrocarbon Receptor (Ahr) (AID 2282930). The following applies: HepG2 AhR cis-factorial reporter transcription; actives raise or lower the signal. The gist of the method: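 HepG2, transient MRTU (cis) transfection, 24 h exposure. RNA → cDNA → PCR → 6-FAM primer extension → HpaI 2 h 37 C → CE. Fit: bidirectional, DMSO baseline.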
Sequence of Aryl hydrocarbon receptor (Homo sapiens) (P35869 whole entry, looked up): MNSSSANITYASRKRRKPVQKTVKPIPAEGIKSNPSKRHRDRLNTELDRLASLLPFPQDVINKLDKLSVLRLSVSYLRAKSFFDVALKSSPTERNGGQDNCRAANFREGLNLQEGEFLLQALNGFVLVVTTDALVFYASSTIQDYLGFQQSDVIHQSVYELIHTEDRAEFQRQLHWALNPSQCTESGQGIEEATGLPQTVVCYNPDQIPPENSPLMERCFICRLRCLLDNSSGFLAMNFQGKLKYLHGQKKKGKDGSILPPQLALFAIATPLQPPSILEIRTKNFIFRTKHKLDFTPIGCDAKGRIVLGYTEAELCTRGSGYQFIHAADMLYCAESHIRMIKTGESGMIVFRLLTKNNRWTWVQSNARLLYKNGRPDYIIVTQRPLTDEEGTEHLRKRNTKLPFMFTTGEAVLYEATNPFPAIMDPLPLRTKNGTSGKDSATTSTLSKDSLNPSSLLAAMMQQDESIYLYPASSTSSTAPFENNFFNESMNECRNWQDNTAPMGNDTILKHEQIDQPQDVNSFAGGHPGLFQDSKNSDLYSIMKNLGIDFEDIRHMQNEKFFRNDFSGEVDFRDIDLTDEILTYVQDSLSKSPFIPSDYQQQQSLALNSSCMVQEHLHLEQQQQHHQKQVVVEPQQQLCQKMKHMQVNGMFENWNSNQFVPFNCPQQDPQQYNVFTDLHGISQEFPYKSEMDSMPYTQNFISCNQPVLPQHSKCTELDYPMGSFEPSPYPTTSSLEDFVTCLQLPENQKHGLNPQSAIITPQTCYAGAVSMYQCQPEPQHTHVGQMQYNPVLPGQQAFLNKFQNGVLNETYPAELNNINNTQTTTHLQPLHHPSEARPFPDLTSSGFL

Assay [6] in a line: ATG_AP_1_CIS: Attagene CIS-FACTORIAL HepG2 Assay for human Activator Protein 1 (AP-1) (AID 2282931). The conditions noted are these: HepG2 Attagene cis-factorial AP-1 reporter mRNA; actives raise or lower the signal. The gist of the method: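 Endogenous transcription-factor activity in human HepG2 liver cells is read through a cis-promoter reporter transcript, sampled 24 h after dosing. Detection uses RT-PCR with capillary electrophoresis; values come from bidirectional fitting relative to DMSO.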

Assay [7] in a line: ATG_AP_2_CIS: Attagene CIS-FACTORIAL HepG2 Assay for human Activator Protein 2 (AP-2) (AID 2282932). The following applies: HepG2 AP-2 cis-reporter, Attagene transcription factor profiling; actives raise or lower the signal. In a few lines: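 Transiently transfected HepG2 cells are exposed to chemical for 24 h. Reporter transcripts are then measured as fluorescence following RT-PCR and capillary separation, and gain- or loss-of-signal is fitted relative to DMSO.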

Assay [8] is described as follows: ATG_BRE_CIS: Attagene CIS-FACTORIAL HepG2 Assay for human Bone Morphogenetic Protein (BMP) Response Element (BRE) (AID 2282933). The following applies: HepG2 BMP response element reporter, Attagene transcription factor profiling; actives raise or lower the signal. In a few lines: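 A HepG2 multiplex reporter system measured inducible reporter mRNA 24 h post-dosing. Detection: RT-PCR, 6-FAM primer extension, HpaI digestion, capillary electrophoresis. Activity fitted bidirectionally relative to DMSO.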

In assay [9] the target is Transcription factor E2F1 (Homo sapiens) (UniProt Q01094). In words: ATG_E2F_CIS: Attagene CIS-FACTORIAL HepG2 Assay for human E2F Transcription Factor 1 (AID 2282935). The conditions noted are these: HepG2 Attagene cis-reporter, E2F reporter RNA transcripts; actives raise or lower the signal. The gist of the method: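 Fluorescent RT-PCR products, digested with HpaI for 2 h at 37 C, are separated by capillary electrophoresis. Source RNA comes from transfected HepG2 cultures treated for 24 h.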
Sequence of Transcription factor E2F1 (Homo sapiens) (Q01094 whole entry, looked up): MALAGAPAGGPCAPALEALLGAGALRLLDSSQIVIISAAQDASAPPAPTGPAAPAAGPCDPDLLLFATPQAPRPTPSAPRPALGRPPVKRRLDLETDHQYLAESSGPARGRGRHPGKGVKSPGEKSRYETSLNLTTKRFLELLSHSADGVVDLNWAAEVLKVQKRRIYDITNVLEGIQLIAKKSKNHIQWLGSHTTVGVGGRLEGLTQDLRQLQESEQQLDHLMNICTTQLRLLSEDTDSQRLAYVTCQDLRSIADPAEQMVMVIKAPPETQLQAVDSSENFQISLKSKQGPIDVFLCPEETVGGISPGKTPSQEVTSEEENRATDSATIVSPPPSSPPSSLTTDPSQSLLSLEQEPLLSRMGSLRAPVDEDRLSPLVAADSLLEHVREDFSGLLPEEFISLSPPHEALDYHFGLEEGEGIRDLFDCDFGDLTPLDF

Assay [10] can be described thus: ATG_E_Box_CIS: Attagene CIS-FACTORIAL HepG2 Assay for human Enhancer Box (E-box) (AID 2282936). The conditions noted are these: HepG2 E-box cis-reporter transcription, actives raise or lower the signal. The gist of the method:
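Fluorescent reporter fragments separated by capillary electrophoresis gave the signal; mRNA came from HepG2 cells transfected with cis-element reporters and treated 24 h. Curves fitted bidirectionally relative to DMSO controls.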

Assay [11] in a line: ATG_M_61_CIS: Attagene CIS-FACTORIAL HepG2 Assay for M61 Transcription Factor (Internal Marker) (AID 2282937). The conditions noted are these: HepG2 Attagene CIS-FACTORIAL M61 internal marker reporter; actives raise or lower the signal. The gist of the method:
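Cells were transfected with reporter units under cis-regulatory promoters, treated with chemicals for 24 h, then lysed for RNA. Reporter transcripts were quantified by RT-PCR and capillary electrophoresis, and activity was fitted bidirectionally against DMSO.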

Assay [12] in a line: ATG_EGR_CIS: Attagene CIS-FACTORIAL HepG2 Assay for human Early Growth Response 1 (EGR1) (AID 2282938). The conditions noted are these: HepG2 Attagene CIS-FACTORIAL EGR reporter mRNA; actives raise or lower the signal. In a few lines: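 Endogenous TF activity in HepG2 liver cells was gauged through cis-promoter reporter constructs transiently transfected. After 24 h dosing, reporter mRNA was quantified by RT-PCR and capillary electrophoresis, and curves fitted in both directions versus DMSO.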

A short description of assay [13]: ATG_M_19_CIS: Attagene CIS-FACTORIAL HepG2 Assay for M19 Transcription Factor (Internal Marker) (AID 2282939). The following applies: HepG2 Attagene CIS-FACTORIAL M19 internal marker reporter; actives raise or lower the signal. The gist of the method: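 Chemical-treated HepG2 (24 h) with MRTU constructs; reporter transcripts detected by fluorescent RT-PCR fragment analysis on capillary electrophoresis. Internal background marker, DMSO as baseline.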

A short description of assay [14]: ATG_ERE_CIS: Attagene CIS-FACTORIAL HepG2 Assay for Estrogen Response Element (ERE) (AID 2282940). The conditions noted are these: HepG2 ERE cis-reporter, Attagene RNA transcript; actives raise or lower the signal. In a few lines: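 Human liver cells (HepG2) bearing transiently transfected, promoter-regulated reporter units were exposed 24 h. Reporter mRNA induction was detected by capillary electrophoresis of labelled RT-PCR products and fitted bidirectionally to DMSO.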

Assay [15] in a line: ATG_Ets_CIS: Attagene CIS-FACTORIAL HepG2 Assay for human Erythroblast Transformation Specific (ETS) (AID 2282941). The conditions noted are these: HepG2 ETS cis-reporter transcription, actives raise or lower the signal. In a few lines: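 RT-PCR/capillary electrophoresis fluorescence read-out of reporter mRNA; HepG2 transient multi-reporter transfection; 24 h compound exposure; gain or loss of signal fitted bidirectionally relative to DMSO.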

The target of assay [16] is Hepatocyte nuclear factor 3-beta (Homo sapiens) (UniProt Q9Y261). The assay can be described thus: ATG_FoxA2_CIS: Attagene CIS-FACTORIAL HepG2 Assay for human Forkhead box A2 (FOXA2) (AID 2282942). The following applies: HepG2 cis-reporter transcription factor activity, 24 h; actives raise or lower the signal. The gist of the method:
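Endogenous transcription factor activity was read in HepG2 cells carrying transiently transfected cis-promoter reporter units. After 24 h dosing, reporter mRNA was quantified by RT-PCR and capillary electrophoresis, and values fitted bidirectionally versus DMSO.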

Assay [17] is described as follows: ATG_FoxO_CIS: Attagene CIS-FACTORIAL HepG2 Assay for human Forkhead box O (FoxO) (AID 2282943). The following applies: HepG2 Attagene cis-reporter, FoxO element, mRNA; actives raise or lower the signal. The gist of the method:
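Human hepatoma HepG2 cells carry transiently introduced reporter transcription units controlled by cis promoter elements. Chemical treatment lasted 24 h, and mRNA signal was compared with DMSO.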

Assay [18] in a line: ATG_GLI_CIS: Attagene CIS-FACTORIAL HepG2 Assay for human Zinc Finger Protein GLI1 (AID 2282945). The conditions noted are these: HepG2, Attagene cis-factorial reporter mRNA, GLI element; actives raise or lower the signal. The gist of the method: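 Bidirectional curve fits relative to DMSO, using reporter mRNA levels from RT-PCR plus capillary electrophoresis. Cells were HepG2 transiently carrying cis-regulated reporter constructs, harvested 24 h after dosing.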

The target of assay [19] is Retinoic acid receptor alpha (Homo sapiens) (UniProt P10276). The assay can be described thus: ATG_DR5_RAR_CIS: Attagene CIS-FACTORIAL HepG2 Assay for human Retinoic Acid Receptor Alpha (RARE), DR5 submotif (AID 2282934). The following applies: HepG2 Attagene cis-factorial RARE DR5 reporter, mRNA; actives raise or lower the signal. In a few lines:
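HepG2, transient cis-reporter transfection, 24 h exposure. mRNA readout: RT-PCR, FAM label, HpaI cut, capillary electrophoresis. DMSO baseline, gain/loss fitting.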

Assay [20] in a line: ATG_GATA_CIS: Attagene CIS-FACTORIAL HepG2 Assay for human GATA Binding Protein (AID 2282944). The following applies: HepG2 GATA cis-element reporter, Attagene multiplex mRNA; actives raise or lower the signal. In a few lines: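 Transfected cis-reporter HepG2 cells were treated with chemicals for 24 hours. Total RNA was then converted to cDNA, amplified with reporter-specific primers and analysed by fluorescent capillary electrophoresis, using DMSO-treated wells as baseline.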

Sequence of Hepatocyte nuclear factor 3-beta (Homo sapiens) (Q9Y261 whole entry, looked up): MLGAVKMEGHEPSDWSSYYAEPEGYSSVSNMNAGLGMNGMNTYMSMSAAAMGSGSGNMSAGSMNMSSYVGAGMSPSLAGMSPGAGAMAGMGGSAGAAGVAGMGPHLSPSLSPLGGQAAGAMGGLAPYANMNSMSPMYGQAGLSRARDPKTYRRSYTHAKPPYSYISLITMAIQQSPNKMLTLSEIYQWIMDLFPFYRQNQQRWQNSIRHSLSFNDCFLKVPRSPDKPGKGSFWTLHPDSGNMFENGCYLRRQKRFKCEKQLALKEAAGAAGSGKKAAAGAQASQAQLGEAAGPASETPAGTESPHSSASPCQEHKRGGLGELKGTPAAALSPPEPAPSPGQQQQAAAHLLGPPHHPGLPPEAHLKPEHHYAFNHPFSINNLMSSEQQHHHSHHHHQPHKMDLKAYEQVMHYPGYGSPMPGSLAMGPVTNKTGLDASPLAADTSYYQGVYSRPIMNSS
Sequence of CCAAT/enhancer-binding protein beta (Homo sapiens) (P17676 whole entry, looked up): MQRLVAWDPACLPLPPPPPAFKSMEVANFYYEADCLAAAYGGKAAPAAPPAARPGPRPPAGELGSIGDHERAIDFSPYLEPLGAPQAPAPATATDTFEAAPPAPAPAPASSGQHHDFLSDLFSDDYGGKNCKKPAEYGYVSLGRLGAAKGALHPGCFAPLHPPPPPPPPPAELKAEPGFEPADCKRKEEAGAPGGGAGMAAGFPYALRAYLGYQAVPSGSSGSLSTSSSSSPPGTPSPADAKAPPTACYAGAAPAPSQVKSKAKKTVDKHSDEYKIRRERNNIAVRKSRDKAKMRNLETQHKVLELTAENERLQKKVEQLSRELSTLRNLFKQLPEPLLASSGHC
Sequence of Retinoic acid receptor alpha (Homo sapiens) (P10276 whole entry, looked up): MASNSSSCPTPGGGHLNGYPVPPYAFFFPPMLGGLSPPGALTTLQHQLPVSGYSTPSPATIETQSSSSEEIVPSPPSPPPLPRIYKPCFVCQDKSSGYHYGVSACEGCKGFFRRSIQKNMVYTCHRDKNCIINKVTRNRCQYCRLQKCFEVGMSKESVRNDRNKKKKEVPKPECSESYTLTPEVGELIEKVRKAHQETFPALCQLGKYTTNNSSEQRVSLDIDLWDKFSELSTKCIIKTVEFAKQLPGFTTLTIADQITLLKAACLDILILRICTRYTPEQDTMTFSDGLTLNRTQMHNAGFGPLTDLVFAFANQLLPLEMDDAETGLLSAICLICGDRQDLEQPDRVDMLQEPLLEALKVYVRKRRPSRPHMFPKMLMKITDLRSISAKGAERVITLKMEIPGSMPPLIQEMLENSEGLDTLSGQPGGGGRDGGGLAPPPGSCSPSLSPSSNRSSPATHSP

Turning to `[Cl][Bi]([Cl])([c]1ccccc1)([c]1ccccc1)[c]1ccccc1`, the AC50 in [1] is 6.38 µM (active); in assay [4], 3.07 µM (active); in [6], 5.85 µM (active); in assay [8], 6.21 µM (active); in assay [10] it was 3.68 µM (active); in [12] it was 6.3 µM (active). Besides, in [17], the AC50 is 4.47 µM (active). In addition, the result in assay [2], in assay [3], in [5], in assay [7], in assay [9] and in assay [11] was inactive. Also, the molecule was classed as inactive in [13], in [14], in assay [15], in assay [16] and in [18].

Regarding `CC(C)(C)c1ccc(-c2ccc(C(C)(C)C)cc2)cc1`, the molecule was called inactive in assay [1], in assay [2], in assay [4], in assay [5], in [6] and in assay [7]. In addition, the result in [19], in [9], in assay [10], in assay [11], in assay [12] and in assay [13] was inactive. The outcome in [14], in assay [15], in assay [16], in assay [17] and in assay [18] was inactive. Further, the AC50 in assay [3] was 51.8 µM (active).

On to `O=CC1CC1`, for which the call in [1], in assay [2], in [3], in assay [4], in assay [6] and in [7] was inactive. Moreover, the molecule was called inactive in assay [8], in [9], in assay [11], in [12], in [13] and in [14]. Besides, the call in assay [15], in [16], in [17], in assay [20] and in assay [18] was inactive. For the same molecule, the concentration at half-maximal activity (AC50) in [5] was 0.119 µM (active).

`O=C1c2ccccc2C(=O)C1c1nc2ccccc2c(Br)c1O`: the molecule was called inactive in assay [1], in [2], in assay [3], in assay [4], in assay [6] and in [7]. The molecule was classed as inactive in [19], in assay [9], in [10], in assay [11], in assay [12] and in assay [13]. Further, the result in assay [15], in assay [17], in assay [20] and in assay [18] was inactive. Also, the AC50 in assay [5] is 0.388 µM (active); in assay [14], 6.37 µM (active); in [16], 1.26 µM (active).

A word on the AC50: it is the concentration at which the activity in the assay is half-maximal.
